Measured values from PubChem BioAssay (NCI).
Compounds without any hit were thinned out: in the full panel of roughly 83,000, 20% have a hit.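 The test compound was applied at a single concentration to cells in 96-well plates for 48 hours, and percent growth was recorded.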 A number with no mark means an inactive call. Active and inactive are the calls of the source. Rule for the calls: active = growth percent below 10; inactive = the rest.

system: SNB-75 CNS; test: NCI-60 one-dose screen, 48 h (100 = growth as untreated, 0 = no growth, -100 = all killed); conditions: 10 µM unless noted

SMILES	growth [%]
C=C1CC[C@@H]2[C@](C)(COC(C)=O)[C@H](OC(C)=O)CC[C@@]2(C)[C@@H]1CC(Sc1ccccc1)C1=CCOC1=O (some centres not stated)	87
COc1cc(CNS(=O)(=O)c2ccc(C)cc2)ccc1OCc1cn(-c2ccc(Br)cc2)nn1	87
CC(=O)Cc1nsc(NC(=O)c2cc(-c3cc(Cl)cc(Cl)c3)oc2C)n1	84.1

system: SNB-19 CNS; test: as above; conditions: 10 µM unless noted

SMILES	growth
COc1ccc(C(=O)Nc2ncc(Cc3cccc(Cl)c3)s2)cc1OC	34.2%
CN[C@]12CC3(C=CC(=O)C=C3)O[C@@]1(Cc1ccc(OC)cc1)N(C)C(=O)N2	64.4%
Cc1nc2c(=O)[nH]c(SCC(=O)Nc3cccc(F)c3)nc2[nH]c1=O	102%
O=S(=O)(Nc1ccc(Cl)cc1)c1ccc(-c2cnc(C3CC3)o2)cc1	30%
C=CCn1c(SCC(=O)Nc2ccc(C(=O)/C=C/c3ccc(Cl)cc3)cc2)nnc1-c1cc(-c2ccc(S(N)(=O)=O)cc2)nc2ccccc12	81.4%
CCN1C(=O)N(CC)C2C1NN=c1s/c(=C\c3ccc(Cl)cc3Cl)c(=O)n12 (configuration not stated)	27.9%
COC(=O)[C@H]1CCCN1C[C@@H](O)CN1C(=O)/C(=C\c2cc(OC)c(OC)c(OC)c2)c2ccccc21	95.9%
CN(C)CCCC1(c2ccc(F)cc2)OCc2cc(-c3cccc4[nH]ccc34)ccc21 (configuration not stated)	51.9%
O=C1Nc2ccc(Br)cc2/C1=N/c1n[nH]c(=S)s1	101%
CCOC(=O)c1cc(-c2ccc([N+](=O)[O-])cc2)n(-c2ccc(C(=O)O)c(O)c2)c1C	90.7%
COc1ccc(-c2nn(-c3ccccc3)cc2/C=C2/SC(=S)N(C)C2=O)cc1	60.7%
O=C1c2cccnc2C(=O)c2c1c(C(=O)NCCn1ccnc1)c1ccccn21	30.8%
N#C/C(=C\c1ccc2ccccc2c1)c1cc2ccccc2[nH]1	43.8%
Cc1noc(C)c1C(=O)OCc1coc2ccccc2c1=O	82.7%
CN(C)CCNc1nc2c3cc(Cl)ccc3nn2c2ccccc12	41.8%
CC(=O)N1N=C(c2ccc(Nc3nc(Nc4ccc(Cl)cc4)nc(Nc4ccc(Cl)cc4)n3)cc2)CC1c1ccco1 (configuration not stated)	101%
CSc1nc2sc3c(c2c(=O)n1-c1ccc([N+](=O)[O-])cc1)CCCCC3	86%

SMILES	growth
Cc1cc(N)c2cc(NC(=O)/C=C\c3ccccc3Cl)ccc2n1	-86.3% (active)
CCN(C(=O)N1CCN(c2cc3c(cc2F)c(=O)c(C(=O)O)cn3C2CC2)CC1)c1nc(-c2ccc(Cl)cc2)cs1	15.6%
COC(=O)c1cc(-c2ccc(S(C)(=O)=O)cc2)[nH]c1N/N=C/c1c(Cl)cccc1Cl	22.8%
NC(=O)c1c(NC(=O)c2ccccc2)sc2c1CCC(=O)C2	18.6%
Cc1ccc(C2=Nc3c(N)ncnc3NC(c3ccc4c(c3)OCO4)C2)cc1 (configuration not stated)	73.2%
COc1ccc(-c2nc(SCC(C)C)nc(N/N=C\c3ccc(F)cc3)c2C#N)cc1	81%
COc1ccc(C(c2cc(OC)c(OC)c(OC)c2)N2CCN(c3ccccc3)CC2)cc1 (configuration not stated)	84.1%
CCCC(=O)NC(c1ccc2c(c1)OCO2)c1ccc2cccnc2c1O (configuration not stated)	29.5%
OCCNCCCOc1ccc2ncnc(Nc3ccc(Oc4cccc(C(F)(F)F)c4)c(Cl)c3)c2c1	44.9%
COC(=O)CCC(=O)C(=O)OC	12.6% [10 mM]
CS(=O)(=O)Nc1cc(-c2ccc3ncnc(Nc4c(Cl)ccc5c4OCO5)c3c2)cnc1Cl	-4.15% (active)
O=C1c2c(c3c4ccc(Br)cc4oc3c3[nH]c4ccccc4c23)C(=O)N1O	29.7%
O=C1/C(=C/c2ccc(-c3ccc(Br)cc3)o2)SC(=S)N1CCc1ccc(O)cc1	85.5%
CCN(CC)CCSc1nc(-c2ccccc2)c(C#N)c(=O)[nH]1	101%
O=C(CCCCCCN1CC(=O)N2[C@H](c3cc(Br)cs3)c3[nH]c4ccccc4c3C[C@H]2C1=O)NO	41.1%
C#Cc1cccc(Nc2ncnc3ccc(-c4cnc(N)nc4)cc23)c1	47.2%
O=C(c1ccc(Cl)cc1)N1CCN(c2ccnc3cc(Cl)ccc23)CC1	84.2%
